Screens from PubChem.
TMEM16A inh: inhibitors of mouse TMEM16A calcium-activated chloride channel; normalized B-score (activity score, 25-100; higher = stronger inhibition) at 10 µM; hit rate 1.2% among 310,000; HEK293 TMEM16A/YFP iodide influx fluorescence, ionomycin;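 active = ratio plate-corrected score three or more library SD toward inhibition, starting fluorescence score within five deviations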;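 also: score derived from kinetic fluorescence span divided by baseline fluorescence per well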
Target sequence (Q8BHY3 whole entry, looked up): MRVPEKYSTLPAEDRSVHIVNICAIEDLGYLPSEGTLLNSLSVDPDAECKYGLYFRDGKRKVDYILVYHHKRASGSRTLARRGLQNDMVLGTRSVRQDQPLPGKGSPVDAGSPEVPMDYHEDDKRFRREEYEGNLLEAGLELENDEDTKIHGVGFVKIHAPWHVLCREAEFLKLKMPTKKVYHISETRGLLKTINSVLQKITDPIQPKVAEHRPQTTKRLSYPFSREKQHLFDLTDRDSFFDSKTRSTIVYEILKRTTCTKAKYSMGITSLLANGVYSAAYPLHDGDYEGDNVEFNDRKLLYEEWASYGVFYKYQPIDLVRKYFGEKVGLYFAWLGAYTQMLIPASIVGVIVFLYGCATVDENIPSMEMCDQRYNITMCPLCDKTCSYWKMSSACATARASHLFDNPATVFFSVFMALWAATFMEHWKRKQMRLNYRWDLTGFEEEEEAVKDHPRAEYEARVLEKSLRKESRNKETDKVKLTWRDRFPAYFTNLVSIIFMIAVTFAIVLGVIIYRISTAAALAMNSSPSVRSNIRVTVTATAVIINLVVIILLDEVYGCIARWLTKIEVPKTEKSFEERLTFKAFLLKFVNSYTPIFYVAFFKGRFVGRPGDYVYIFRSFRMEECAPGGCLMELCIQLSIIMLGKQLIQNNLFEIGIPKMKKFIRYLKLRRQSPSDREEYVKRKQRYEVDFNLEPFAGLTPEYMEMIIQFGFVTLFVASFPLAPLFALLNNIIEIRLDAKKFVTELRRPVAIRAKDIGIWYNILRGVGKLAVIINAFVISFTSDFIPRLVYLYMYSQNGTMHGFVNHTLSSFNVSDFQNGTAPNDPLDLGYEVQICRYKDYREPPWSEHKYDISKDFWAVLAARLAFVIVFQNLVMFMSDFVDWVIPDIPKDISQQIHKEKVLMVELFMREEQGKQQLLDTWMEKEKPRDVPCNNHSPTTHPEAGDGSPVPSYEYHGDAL
CHT block: inhibitors of human choline transporter CHT. Q9GZV3. CHT-expressing cells, membrane potential dye, choline response; stronger effect = lower value. B-score at 10 µM. hit rate 0.86% among 310,000;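 active = B-score over 3 SD under the library average, and starting fluorescence ratio not unusually high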;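 also: choline stimulus applied at its EC90 after an EC20 pre-addition; B-score computed on integrated fluorescence ratio after choline addition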
HDAC3 inh: inhibitors of human histone deacetylase 3; O15379; recombinant HDAC3, fluorogenic peptide/trypsin coupled, fluorescence; inhibition, % at 8.3 µM; hit rate 0.15% among 320,000; AID 2718; in the data active = inhibition above about 26%, passing the limit was not always enough
CHT allo act: allosteric activators of human choline transporter CHT | Q9GZV3 | CHT-expressing cells, membrane potential dye, choline EC20; stronger effect = higher value; LV-AA mutant CHT in HEK293 cells | B-score at 10 µM | hit rate 0.49% among 310,000 | AID 488977;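 active = initial fluorescence not abnormally high and integrated response B-score, plate-corrected, over 3 SD above library mean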
PHOSPHO1 block: inhibitors of human PHOSPHO1 phosphatase. hit rate 1.1% among 290,000. inhibition, % at 13.3 µM. Q8TCT1. recombinant PHOSPHO1, absorbance phosphatase assay; in the data active = inhibition above about 60%
TMEM16A act: mouse TMEM16A channel activation, primary screen; HEK293 TMEM16A/YFP-H148Q/I152L, iodide quench fluorescence; stronger effect = lower value; Q8BHY3; B-score at 10 µM; hit rate 0.3% among 340,000;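 active = fluorescence-ratio B-score plate-corrected deviation score at least 3 library SD below zero, with starting fluorescence score within 5 deviations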;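 also: channel opened by trigger with iodide after compound preincubation; score built on the fluorescence ratio of max minus min over baseline; more negative score means more quench and so TMEM16A activation or potentiation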
Numbers without * were called inactive; i = inactive; x = not tested or not shown. Most compounds without a hit are left out; they make up all but 3.2% or so of the library.

SMILES | TMEM16A inh | CHT block | HDAC3 inh | CHT allo act | PHOSPHO1 block | TMEM16A act
Cc1nn(-c2cccc(Cl)c2)c2nc(C(F)(F)F)[nH]c(=O)c12 | 100* | i | 0 | i | 15 | i
Nc1ccccc1Sc1ccc(C(=O)c2ccccc2C(=O)O)cc1[N+](=O)[O-] | i | i | 0 | i | -19 | i
CCN1CCN(C(=O)c2ccc(C)c(S(=O)(=O)Nc3cccc(C)c3)c2)CC1 | i | i | 5 | i | 20 | i
COc1ccc(/C=C(/NC(=O)c2ccc(C)cc2)C(=O)NCc2ccncc2)cc1 | i | i | 3 | i | 70* | i
Cc1cc(C)nc(NS(=O)(=O)c2ccc(NC(=O)CSc3ncn[nH]3)cc2)n1 | i | i | -2 | i | 62* | i
O=C(CN1CCN(c2ccc(F)cc2)CC1)Nc1ccccc1Br | i | i | -4 | i | 18 | i
O=C(NC(C(=O)N/N=C/c1c2ccccc2cc2ccccc12)c1n[nH]c(=O)c2ccccc12)c1ccccc1 (stereo not drawn) | i | i | -1 | i | 33 | i
COc1ccc(-c2csc(NC(=O)CC(NC(C)=O)c3ccccc3)n2)cc1OC (stereo not drawn) | i | i | 5 | i | 20 | i
COc1ccc(C(=O)NC(=S)N2CCC(C)CC2)cc1 | i | i | -1 | i | 69* | i
CC(C)COc1ccc(CSCCNC(=S)Nc2ccccc2)cc1 | 100* | i | 1 | i | 11 | i
CCN(CC)c1ccc(NC(=O)c2ccccc2F)cc1 | i | i | 13 | i | 62* | i
Cc1ccc(S(=O)(=O)C(C#N)c2nc3ccccc3nc2N2CCN(C)CC2)cc1C (stereo not drawn) | i | i | 5 | i | 19 | i
O=C(COC(=O)c1ccc[nH]c1=O)NC1CCCCCCC1 | i | i | 3 | i | -30 | -22*
CSC(=Nc1ccccc1)N=C(SCc1ccccc1)N(C)C | x | x | x | x | x | -13*
Oc1ccccc1Nc1nc(NCc2ccccc2)c2ccccc2n1 | 100* | i | 17 | i | 24 | i
CCCc1cc(C(=O)Nc2ccccc2SC)no1 | i | i | -3 | i | 10 | i
CCOc1ncccc1C(=O)Nc1nnc(C(CC)CC)s1 | i | i | -5 | i | 40 | i
Cc1ccc([N+](=O)[O-])c(-c2n[nH]c(=S)n2-c2cccc(Cl)c2)c1 | i | i | 2 | i | 88* | i
O=S(=O)(NC1CCCCCCC1)c1cccs1 | i | i | 1 | i | 0 | i
CC[C@H](C)[C@@H]1NC(=O)c2cc([N+](=O)[O-])cc(F)c2NCCCC[C@@H](C(N)=O)NC(=O)[C@H](CCCCN)NC1=O | i | i | -1 | i | -18 | i
CCN(CC(=O)Nc1c(F)cccc1F)C(=O)c1ccc(C2SCCS2)cc1 | i | i | 62* | i | x | i
Nc1scn[n+]1Cc1cccc2cccnc12 | i | i | 0 | i | 44 | i
C=CCN1c2ccccc2[C@]23C[C@@H](C(=O)OC)N(C(=O)c4cc(C)oc4C)C2=NC(C(=O)OC)=C(C(=O)OC)[C@H]13 | i | i | -4 | i | 31 | x
COc1cccc(C2=CC(c3ccc(N(C)C)cc3)n3ncnc3N2)c1 (stereo not drawn) | i | -9.3* | -1 | i | -8 | x
C=CCOc1c(Br)cc(/C=C2/C(=O)ON=C2C)cc1OC | i | i | 0 | i | 38 | i
SMILES | TMEM16A inh | CHT block | HDAC3 inh | CHT allo act | PHOSPHO1 block | TMEM16A act
CCCCC(c1nnnn1CC1CCCO1)N1CCN(c2cc(Cl)ccc2C)CC1 (stereo not drawn) | x | x | x | x | 5 | i
O=C(CSc1nc2ccc([N+](=O)[O-])cc2[nH]1)NC1CCCCCC1 | 100* | i | 3 | i | -4 | i
N#Cc1ccc(C(=O)Nc2nnc(-c3cccs3)o2)cc1 | i | i | -2 | i | 32 | i
CC(/C=C1\SC(=S)N(CC(=O)N2CCN(c3ccccc3)CC2)C1=O)=C\c1ccccc1 | i | i | 0 | i | -1 | i
COc1ccccc1CNS(=O)(=O)c1ccc(-c2cc(C)no2)cc1 | i | i | -4 | 6.4* | 2 | i
CC(C)c1nnc(NC(=O)CN2C(=O)c3ccccc3C2=O)s1 | i | i | -16 | i | 89* | i
CC(=O)Nc1ccc(NC(=O)C(C)OC(=O)c2cccs2)cc1 (stereo not drawn) | x | x | 2 | x | x | i
S=c1[nH]nc(-c2ccccc2)o1 | i | i | -8 | i | 101* | i
CNC(=S)NNC(=O)c1cc(C(C)(C)C)nn1Cc1ccc(F)cc1 | i | i | 2 | i | 38 | i
O=C1C(C=NCc2ccccn2)=C(O)c2ccccc21 | 25* | i | 4 | i | 13 | i
O=C(NCC(c1ccco1)N1CCCC1)c1sc2cc(F)ccc2c1Cl (stereo not drawn) | x | x | 7 | x | x | i
O=C(N/N=C/c1cc(Br)c(O)c(Br)c1)c1cc2c(ccc3ccccc32)o1 | 100* | i | -1 | i | -2 | i
Cc1ccc(N2C(=O)CS/C2=C(\C(Cl)=C(Cl)Cl)[N+](=O)[O-])cc1 | i | i | 0 | i | 80* | i
CCCCCC(=O)Nc1nc(C)c(-c2csc(Nc3ccc(Cl)cc3)n2)s1 | i | i | 14 | i | -143 | i
Cn1ccnc1SCC(=O)c1ccc(Br)cc1 | i | i | 1 | i | 61* | i
O=C(Cn1nc(Cc2cccnc2)c2ccccc2c1=O)N1CCN(c2ccccn2)CC1 | i | i | -9 | i | -4 | i
O=C1CCC(NC(=O)c2ccccc2)C(=O)N1 (stereo not drawn) | i | i | -2 | i | 38 | i
O=C1C(=O)N(CCN2CCOCC2)C(c2cccnc2)/C1=C(/O)c1ccccc1 (stereo not drawn) | i | i | x | i | -22 | x
Cc1ccc(S(=O)(=O)N2CCC(=O)N(C(COCc3ccc(Cl)c(Cl)c3)Cc3ccccc3)CC2)cc1 (stereo not drawn) | i | i | 9 | i | 4 | x
O=C(c1ccc(Cl)c(S(=O)(=O)N2CCc3ccccc32)c1)N1CCN(c2ccccc2O)CC1 | x | x | -2 | x | x | i
CCc1nnc(NS(=O)(=O)c2ccc(NC(=O)c3ccc(S(=O)(=O)N(CC)CC)cc3)cc2)s1 | i | i | 1 | i | 42 | i
CCOC(=O)c1c(NC(=O)c2cccs2)sc2c1CCN(C(=O)OCC)C2 | i | i | -4 | i | -10 | i
O=C(NC1=NCCS1)c1ccccc1OCc1ccccc1Cl | i | i | 2 | i | -10 | i
CCN(CC)C(=O)[C@H]1CC(CC(=O)NC/C=C(\C)CCC=C(C)C)C(=O)N2CCc3c([nH]c4ccccc34)[C@]12C (stereo partly drawn) | x | x | 25 | x | x | x
CN(C)c1ccc(-c2noc(C3CCN(S(=O)(=O)c4cccc(Cl)c4)CC3)n2)cc1 | i | i | -10 | i | -42 | i
